# From PubChem BioAssay
# The list is not random: actives were taken first. Their share in the collection is about 7.8%.
# VACV mCherry inh = vaccinia inhibition (mCherry reporter). AID 720579. Vaccinia virus mCherry reporter infection, fluorescence. Potency, µM (top dose mostly 36.5 µM), without a hit: at the highest dose activity change, negative = inhibition, usual class: inhibitors. 310,000 tested, 0.63% active; calls by dose curve; tested in A549 cells; further: potency means the concentration at half of the fitted maximal effect; nearly all actives have a fitted effect of over 35% in size
# LASV entry inh = blocks Lassa virus binding to or entry into cells; Lassa virus pseudotype entry inhibition, cell reporter; Potency, µM (highest dose often 37.9 µM), inactives show at the highest dose activity change, negative = inhibition, hits mostly inhibitors; 300,000 tested, 1.2% active; calls by dose curve; tested in HEK293 cells; further: potency means the concentration at half of the fitted maximal effect; nearly all actives have a fitted effect of over 50% in size
# VACV Venus inh = inhibitors of vaccinia virus (Venus reporter); 330,000 tested, 0.46% active; Vaccinia virus Venus reporter expression, fluorescence; Potency, µM (top dose mostly 36.5 µM), without a hit: at the top dose activity change, negative = inhibition, most hits filed as inhibitors; calls by dose curve; tested in A549 cells; further: potency means the concentration at half of the fitted maximal effect; nearly all actives have a fitted effect of over 30% in size
# MARV entry inh = inhibitors of Marburg virus binding or cell entry; Marburg virus pseudotyped entry inhibition, cell reporter; Potency, µM (titrated, usually from 37.8 µM), for inactives: top-dose activity change, negative = inhibition, most hits filed as inhibitors; 300,000 tested, 1.8% active; calls by dose curve; tested in HEK293 cells; further: potency means the concentration at half of the fitted maximal effect
# HCV inh = inhibitors of hepatitis C virus infection; Huh7.5.1 HCVcc-Cre infection, luciferase reporter, 44 h; Potency, µM (doses to about 41.8 µM), without a hit: at the top dose activity change, negative = inhibition, hits mostly inhibitors; 340,000 tested, 3.4% active; AID 651820; active means well fitted inhibition curve with a large enough effect; inconclusive means small, poorly fitted or top-dose-only effect, or another doubt; inactive means no such curve, though single readings can be large or run the other way; further: potency means the concentration at half of the fitted maximal effect
#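 Cells seeded at 1,000/well and cultured 4 h, then compounds added followed by HCVcc-Cre virus (~0.5 moi). After 44 h further culture, luciferase substrate was added, plates held 15 min at room temperature, and luminescence read for 15 sec.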
# HCMV inh = blocks human cytomegalovirus replication | HFF cells, HCMV-luciferase reporter, 72 h; stronger effect = lower value | activity change, negative = inhibition, % at 57.5 µM | 410,000 tested, 4.5% active | AID 1259415; in the data active means activity change below about -60%; inconclusive means no clear call, values can overlap the other calls; inactive means above about -39%
#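 Human foreskin fibroblasts infected with luciferase-reporter HCMV at MOI 1 PFU/cell, compounds at two doses. Luciferase measured 72 h post infection; normalized to buffer-only basal and Salinomycin (10uM) controls.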
# * hit, by the source's call; i = inactive; ? = inconclusive; nt = not tested or not shown; [ ] = dose if it differs, or a comment. On the % scale 0 is the no-effect control and ±100 the full control effect.
SMILES,VACV mCherry inh,LASV entry inh,VACV Venus inh,MARV entry inh,HCV inh,HCMV inh
CCc1ccc(-c2nc(CSCC(=O)N3CCN(c4ccc(F)cc4)CC3)c(C)o2)cc1,?,21%[46.1 µM],?,7%[46.1 µM],nt,-80*
CCOC(=O)/C(=C\c1ccc(OC(F)F)cc1)C1=Nn2c(nnc2-c2ccc(Cl)cc2)SC1,?,?,13µM*,?,?,nt
O=C(N/N=C/C=C/c1ccccc1)C1CC1c1ccccc1 (stereo not given),nt,0.13µM*,nt,?,-18%,5
CC(=O)c1ccc(NC(=O)c2ccc(C)c(S(=O)(=O)N3CCOCC3)c2)cc1,-14%,0%,-15%,?,-18%,-11
CCc1nc(N)c(C#N)c(-c2cccnc2)c1C,nt,10%,nt,3%,5%,-4
CCn1c2ccccc2c2cc(NC(=O)COC(=O)c3ccccc3O)ccc21,-2%,?,2%,-26%[46.1 µM],11µM*,-16
CCCCN1C(C(=O)c2ccccc2)=C(OC(C)=O)c2ccccc2S1(=O)=O,-20%,?,?,?,nt,-108*
COc1ccc(-n2c(-c3cccc(F)c3)nc3c(cnn3-c3ccc(C)cc3)c2=O)cc1,-14%,-17%[46.1 µM],-12%,?,nt,-14
CCC(=O)Nc1cccc(C2=NOC3(C2)C[C@@H](C(N)=O)N(C(=O)CC(c2ccccc2)c2ccccc2)C3)c1 (stereo not given in full),-2%,nt,-14%,nt,-14%,-67*
CC(=O)Nc1ccc(OCC(O)Cn2c3ccccc3c3ccccc32)cc1 (stereo not given),-13%,-5%,-17%,?,?,-23
Fc1ccccc1Cn1c2[n+](c3ccc(C(F)(F)F)cc31)CCCCC2,i,-11%[46.1 µM],-17%,-5%[46.1 µM],-15%,-68*
COc1ccc(CNC(=O)c2cc(S(=O)(=O)N3CCCCC3)ccc2Cl)cc1OC,i,-26%,-20%,?,11µM*,-64*
CCCc1nn2c(=O)cc(COC(=O)c3ccccc3NC(=O)C3CCCCC3)nc2s1,-25%,19%[46.1 µM],-21%,nt,nt,51
COc1cccc(NC(=O)CSc2nc(C)c(Cc3ccccc3)c(=O)[nH]2)c1,-15%,18%[46.1 µM],-10%,-15%[46.1 µM],nt,-38
CCN(CC)CCN(C)C(=O)c1ccc(-c2ccccc2)nc1N(C)C,-7%,nt,-7%,nt,nt,nt
Cc1cccc(NC(=O)CSc2nc(=O)n(Cc3cccnc3)c3c2CCC3)c1,i,12%[46.1 µM],-23%,nt,nt,-11
CC(=O)[C@]12C[C@]3(C)CCCN(C(=O)N[C@@H]1c1ccccc1)C32 (stereo not given in full),nt,?,nt,10%[14.2 µM],nt,nt
Cc1cccc(NC(=O)c2c(N)sc3c2CCC(C)C3)c1 (stereo not given),-5%[7.34 µM],4%[46.1 µM],-6%[7.34 µM],?,nt,-29
CCOC(=O)c1ccc(NC(=O)c2cccc(S(=O)(=O)N3c4ccccc4CC3C)c2)s1 (stereo not given),?,?,?,?,?,-69*
CCOC(=O)c1noc2ncnc(N3CCC(C)CC3)c12,-11%,0%[46.1 µM],-1%,nt,nt,-10
COc1ccc(C(NC(=O)c2cccnc2)c2cc(Cl)c3cccnc3c2O)cc1OC (stereo not given),-11%[1.46 µM],16µM*,?,7.1µM*,8.9µM*,-97*
Cc1ccc(N2CCN(C(=O)Nc3cccc([N+](=O)[O-])c3)CC2C)cc1 (stereo not given),-29%,?,-27%,?,-26%,-65*
CN(C)c1ccc(/C=C/c2cc[n+]([O-])c3ccccc23)cc1,32%,nt,-7%,nt,nt,nt
Cc1ccc(NC(=O)COc2cccc(-n3cnnn3)c2)cc1S(=O)(=O)N1CCOCC1,nt,nt,nt,nt,11µM*,-37
CC1(c2ccccc2)O[C@@H]2C[C@H]3[C@@H]4CCC5=CC(=O)C=C[C@]5(C)[C@@]4(F)[C@@H](O)C[C@]3(C)[C@]2(C(=O)CO)O1 (stereo not given in full),?,?,?,10µM*,-8%,-2
SMILES,VACV mCherry inh,LASV entry inh,VACV Venus inh,MARV entry inh,HCV inh,HCMV inh
CC(=O)N1CCOc2cc(S(=O)(=O)N(C)Cc3ccccc3)c(Cl)cc21,-13%,-11%[46.1 µM],3%,nt,nt,?
O=C(N/N=C/c1ccc(-c2cccc([N+](=O)[O-])c2)o1)[C@H]1C[C@@H]1c1ccccc1,-6%,4µM*,-22%,4%,?,?
O=C(c1cccc(NS(=O)(=O)c2cccc(C(F)(F)F)c2)c1)N1CCOCC1,i,-2%,-4%,8%,23%,-62*
CC1=C/C(=N\OS(=O)(=O)c2ccccc2)C(C(C)C)=CC1=O,-20%,?,-2%,?,?,-82*
CCOc1ccccc1C(=O)Nc1cc2c(cc1N1CCCCC1)n(C)c(=O)n2C,-24%,?,-11%,-30%[46.1 µM],nt,-37
Fc1ccc(/C=N/n2c(C3CCCCC3)n[nH]c2=S)cc1,nt,nt,nt,nt,4%,24
COc1ccccc1NC(=O)c1cc2c(=O)n(Cc3cccs3)ccc2nc1C,-18%,-30%[46.1 µM],-14%,nt,nt,-23
Cc1cc(Cl)c(S(=O)(=O)N2CCN(c3ccccn3)CC2)cc1OCC(=O)NC1CCCCC1,nt,nt,nt,nt,10µM*,-77*
Cc1ccc(-n2c(=O)c3c4c(sc3n(CC(=O)Nc3cccc(Cl)c3)c2=O)CCCCC4)cc1C,-9%,12%[46.1 µM],-8%,?,nt,-3
N#C/C(=C/c1cccs1)c1ccccn1,nt,nt,nt,nt,?,71
CCCNS(=O)(=O)c1ccc(CCC(=O)N2CCN(c3ccc(F)cc3)CC2)cc1,-7%,4%,-20%,-33%,?,-65*
Cc1nc(CN2CCN(C(=O)CC3(c4ccccc4Cl)CC(=O)N(C)C3=O)CC2)cs1 (stereo not given),-7%,nt,2%,nt,nt,nt
CC(C)(C)c1ccc(NS(=O)(=O)c2ccc(N)cc2)cc1,-2%,?,-18%,?,4%,47
OCCNCc1cc(Br)ccc1OCc1ccc(Cl)cc1Cl,nt,11µM*,?,11µM*,11µM*,-17
